Assay in all cases: DAPPL (digital affinity profiling via proximity ligation, sequencing); 10 mM Tris-HCl pH 7.5, 50 mM NaCl, 1 mM DTT, 4% glycerol, room temperature, 30 min; GST-TFs on glutathione beads, 16-mer random dsDNA library, 0.1% formaldehyde crosslink after washing; high values mean tight binding
Assay [1] deals with T1, FEV (Homo sapiens, UniProt Q99581 1-238).
T1 sequence: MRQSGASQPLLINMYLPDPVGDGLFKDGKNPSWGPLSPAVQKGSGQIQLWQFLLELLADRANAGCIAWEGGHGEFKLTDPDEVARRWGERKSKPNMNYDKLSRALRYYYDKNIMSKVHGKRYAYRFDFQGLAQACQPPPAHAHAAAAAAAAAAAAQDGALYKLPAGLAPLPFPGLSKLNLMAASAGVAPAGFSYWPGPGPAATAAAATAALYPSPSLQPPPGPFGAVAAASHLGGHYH
Particulars: protein: recombinant; tags: N-terminal GST; dsDNA, one strand shown. The essentials:
(§1)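 Pools were built from human transcription factors expressed in yeast as GST fusions, captured on glutathione beads and DNA-barcoded, along with a tag-only sample. Incubation with 200 nmole of a 16-mer random double-stranded DNA library lasted 30 min at room temperature in Tris/NaCl/DTT/glycerol buffer, and was followed by washing, 0.1% formaldehyde crosslinking, proximity ligation, PCR amplification and Illumina NextSeq500 sequencing. Binding signal is the quotient of each hexamer's read frequency for a factor and its frequency for the tag-only sample.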

In assay [2] the target is ETV5 (Homo sapiens, UniProt P41161 1-510). Particulars: protein: recombinant; tags: N-terminal GST; dsDNA, one strand shown. Summed up:
as §1

In assay [3] the target is HSF1 (Homo sapiens, UniProt Q00613 1-529). Particulars: protein: recombinant; tags: N-terminal GST; chain copies: 3; dsDNA, one strand shown. The essentials: as §1
Sequence of HSF1 (Q00613 whole entry): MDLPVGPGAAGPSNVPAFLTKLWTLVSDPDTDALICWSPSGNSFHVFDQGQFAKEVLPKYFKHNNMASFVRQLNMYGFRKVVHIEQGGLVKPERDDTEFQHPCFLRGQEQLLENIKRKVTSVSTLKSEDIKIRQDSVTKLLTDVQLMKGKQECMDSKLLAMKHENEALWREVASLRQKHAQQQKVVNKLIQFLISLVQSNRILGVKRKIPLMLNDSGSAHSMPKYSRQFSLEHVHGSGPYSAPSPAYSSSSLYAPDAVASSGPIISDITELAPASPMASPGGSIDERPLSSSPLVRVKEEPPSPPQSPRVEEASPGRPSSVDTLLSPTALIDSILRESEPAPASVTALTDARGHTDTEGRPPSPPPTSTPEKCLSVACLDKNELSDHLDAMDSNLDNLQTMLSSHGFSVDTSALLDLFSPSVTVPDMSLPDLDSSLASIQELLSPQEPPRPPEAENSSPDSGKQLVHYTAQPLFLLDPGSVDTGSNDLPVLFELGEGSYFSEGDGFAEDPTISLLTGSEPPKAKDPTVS
The target in assay [4] is T2, SPIC (Homo sapiens, UniProt Q8N5J4 1-248).
T2 sequence: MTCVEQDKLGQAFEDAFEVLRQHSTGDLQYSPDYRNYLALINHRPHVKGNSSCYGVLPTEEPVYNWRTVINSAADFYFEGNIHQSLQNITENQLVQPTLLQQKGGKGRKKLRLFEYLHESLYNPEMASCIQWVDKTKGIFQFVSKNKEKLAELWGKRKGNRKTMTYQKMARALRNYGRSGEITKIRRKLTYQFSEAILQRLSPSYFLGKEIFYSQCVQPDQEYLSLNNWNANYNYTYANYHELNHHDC
Particulars: protein: recombinant; tags: N-terminal GST; dsDNA, one strand shown. The essentials:
as §1

The target in assay [5] is ELF4 (Homo sapiens, UniProt Q99607 1-663). Particulars: protein: recombinant; tags: N-terminal GST; dsDNA, one strand shown. Summed up: as §1
Sequence of ELF4 (Q99607 whole entry): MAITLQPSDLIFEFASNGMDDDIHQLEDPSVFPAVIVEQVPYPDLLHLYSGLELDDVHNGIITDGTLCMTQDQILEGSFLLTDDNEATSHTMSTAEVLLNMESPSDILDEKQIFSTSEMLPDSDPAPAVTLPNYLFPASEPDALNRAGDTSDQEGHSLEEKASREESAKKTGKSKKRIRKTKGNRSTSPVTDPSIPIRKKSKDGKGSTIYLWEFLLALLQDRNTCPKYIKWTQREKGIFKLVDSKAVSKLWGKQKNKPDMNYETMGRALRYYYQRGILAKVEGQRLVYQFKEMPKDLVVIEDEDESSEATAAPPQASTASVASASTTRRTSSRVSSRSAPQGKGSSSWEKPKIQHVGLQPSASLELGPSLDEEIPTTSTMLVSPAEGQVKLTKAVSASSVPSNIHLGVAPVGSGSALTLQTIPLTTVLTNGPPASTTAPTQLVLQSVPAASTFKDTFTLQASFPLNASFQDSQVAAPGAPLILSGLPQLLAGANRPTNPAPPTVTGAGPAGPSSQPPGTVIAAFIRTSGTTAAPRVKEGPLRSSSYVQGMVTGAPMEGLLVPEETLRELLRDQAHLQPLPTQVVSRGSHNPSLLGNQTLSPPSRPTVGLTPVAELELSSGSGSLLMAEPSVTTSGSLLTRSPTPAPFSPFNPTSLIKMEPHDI
The target in assay [6] is T3, ELK4 (Homo sapiens, UniProt P28324-2 1-405).
T3 sequence: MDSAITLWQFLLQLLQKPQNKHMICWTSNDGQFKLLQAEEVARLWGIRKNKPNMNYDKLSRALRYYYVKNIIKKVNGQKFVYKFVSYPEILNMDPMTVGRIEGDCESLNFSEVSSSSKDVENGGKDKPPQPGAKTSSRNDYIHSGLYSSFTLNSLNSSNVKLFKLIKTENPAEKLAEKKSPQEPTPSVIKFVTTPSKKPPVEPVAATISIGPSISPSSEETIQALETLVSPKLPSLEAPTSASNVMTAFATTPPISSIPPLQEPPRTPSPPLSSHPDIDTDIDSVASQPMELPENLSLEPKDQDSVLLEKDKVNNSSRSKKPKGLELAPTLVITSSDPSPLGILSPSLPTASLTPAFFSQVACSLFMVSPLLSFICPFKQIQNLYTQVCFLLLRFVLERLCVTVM
Particulars: protein: recombinant; tags: N-terminal GST; dsDNA, one strand shown. The essentials: as §1

Assay [7] concerns the target T4, ETV2 (Homo sapiens, UniProt O00321 1-342).
T4 sequence: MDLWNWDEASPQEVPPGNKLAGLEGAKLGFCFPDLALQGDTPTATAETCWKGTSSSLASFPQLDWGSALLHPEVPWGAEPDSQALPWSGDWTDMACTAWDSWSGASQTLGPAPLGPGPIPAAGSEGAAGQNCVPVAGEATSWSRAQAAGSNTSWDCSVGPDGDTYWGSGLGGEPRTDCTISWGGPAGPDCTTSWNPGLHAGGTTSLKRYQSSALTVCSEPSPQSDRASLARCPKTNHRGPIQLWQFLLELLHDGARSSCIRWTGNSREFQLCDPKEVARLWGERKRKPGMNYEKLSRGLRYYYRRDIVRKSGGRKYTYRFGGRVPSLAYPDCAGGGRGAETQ
Particulars: protein: recombinant; tags: N-terminal GST; dsDNA, one strand shown. The essentials: as §1

Assay [8] has as its target T5, ELF3 (Homo sapiens, UniProt P78545 1-371).
T5 sequence: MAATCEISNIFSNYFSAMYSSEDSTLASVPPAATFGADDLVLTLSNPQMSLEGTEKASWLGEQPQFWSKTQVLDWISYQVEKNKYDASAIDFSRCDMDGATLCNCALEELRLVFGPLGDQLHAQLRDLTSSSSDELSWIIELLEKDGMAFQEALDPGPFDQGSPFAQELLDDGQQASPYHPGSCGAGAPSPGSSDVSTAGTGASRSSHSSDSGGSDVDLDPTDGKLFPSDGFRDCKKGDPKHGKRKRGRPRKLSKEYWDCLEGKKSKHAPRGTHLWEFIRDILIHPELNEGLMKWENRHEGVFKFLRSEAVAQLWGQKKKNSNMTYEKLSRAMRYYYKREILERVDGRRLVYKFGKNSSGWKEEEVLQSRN
Particulars: protein: recombinant; tags: N-terminal GST; dsDNA, one strand shown. Summed up: as §1

For assay [9], the target named is CRX (Homo sapiens, UniProt O43186 1-299). Particulars: protein: recombinant; tags: N-terminal GST; dsDNA, one strand shown. The essentials:
as §1

Assay [10] deals with ETV1 (Homo sapiens, UniProt P50549 1-477). Particulars: protein: recombinant; tags: N-terminal GST; dsDNA, one strand shown. The essentials:
as §1

The target in assay [11] is T6, ERF (Homo sapiens, UniProt P50548 1-548).
T6 sequence: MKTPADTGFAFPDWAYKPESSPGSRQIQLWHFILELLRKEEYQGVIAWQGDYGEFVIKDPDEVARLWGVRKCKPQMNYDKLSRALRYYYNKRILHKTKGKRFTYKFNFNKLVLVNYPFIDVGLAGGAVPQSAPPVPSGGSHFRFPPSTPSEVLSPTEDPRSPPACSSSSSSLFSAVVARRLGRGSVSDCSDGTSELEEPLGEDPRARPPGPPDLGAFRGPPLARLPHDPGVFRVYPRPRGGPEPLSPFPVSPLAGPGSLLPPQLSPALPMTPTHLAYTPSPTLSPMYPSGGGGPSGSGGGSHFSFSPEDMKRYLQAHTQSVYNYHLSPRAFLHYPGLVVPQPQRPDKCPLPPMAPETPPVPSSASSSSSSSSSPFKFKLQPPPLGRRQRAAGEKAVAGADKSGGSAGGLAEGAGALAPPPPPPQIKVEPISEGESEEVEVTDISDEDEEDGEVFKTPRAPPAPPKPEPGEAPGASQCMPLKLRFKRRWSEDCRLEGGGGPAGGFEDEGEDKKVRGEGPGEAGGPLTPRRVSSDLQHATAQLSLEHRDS
Particulars: protein: recombinant; tags: N-terminal GST; dsDNA, one strand shown. Summed up: as §1

In assay [12] the target is T7, ETV3L (Homo sapiens, UniProt Q6ZN32 1-361).
T7 sequence: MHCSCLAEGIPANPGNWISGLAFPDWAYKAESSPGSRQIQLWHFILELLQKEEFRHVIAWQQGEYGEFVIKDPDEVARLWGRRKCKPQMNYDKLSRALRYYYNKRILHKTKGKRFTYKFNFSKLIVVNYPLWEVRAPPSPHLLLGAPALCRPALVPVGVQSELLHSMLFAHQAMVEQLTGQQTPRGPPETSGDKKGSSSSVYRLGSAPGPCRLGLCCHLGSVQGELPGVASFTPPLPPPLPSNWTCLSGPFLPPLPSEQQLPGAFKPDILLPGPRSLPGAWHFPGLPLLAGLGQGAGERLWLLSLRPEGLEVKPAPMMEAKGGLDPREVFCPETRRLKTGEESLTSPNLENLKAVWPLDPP
Particulars: protein: recombinant; tags: N-terminal GST; dsDNA, one strand shown. Summed up:
as §1

Assay [13] addresses T8, ETS2 (Homo sapiens, UniProt P15036 1-469).
T8 sequence: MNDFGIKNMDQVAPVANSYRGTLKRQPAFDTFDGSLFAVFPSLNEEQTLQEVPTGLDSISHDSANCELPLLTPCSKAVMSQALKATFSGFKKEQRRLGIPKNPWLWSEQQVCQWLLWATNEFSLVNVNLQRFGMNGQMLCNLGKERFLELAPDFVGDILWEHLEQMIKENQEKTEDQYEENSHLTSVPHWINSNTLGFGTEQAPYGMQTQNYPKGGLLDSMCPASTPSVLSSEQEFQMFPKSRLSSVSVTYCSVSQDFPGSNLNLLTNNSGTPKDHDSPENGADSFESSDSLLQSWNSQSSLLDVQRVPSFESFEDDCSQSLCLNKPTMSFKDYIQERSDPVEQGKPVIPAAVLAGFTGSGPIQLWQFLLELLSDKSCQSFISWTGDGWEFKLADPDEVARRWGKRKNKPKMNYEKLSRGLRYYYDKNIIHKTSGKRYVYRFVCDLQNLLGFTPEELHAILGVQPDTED
Particulars: protein: recombinant; tags: N-terminal GST; dsDNA, one strand shown. The essentials: as §1

Assay [14] deals with T9, SPDEF (Homo sapiens, UniProt O95238 1-335).
T9 sequence: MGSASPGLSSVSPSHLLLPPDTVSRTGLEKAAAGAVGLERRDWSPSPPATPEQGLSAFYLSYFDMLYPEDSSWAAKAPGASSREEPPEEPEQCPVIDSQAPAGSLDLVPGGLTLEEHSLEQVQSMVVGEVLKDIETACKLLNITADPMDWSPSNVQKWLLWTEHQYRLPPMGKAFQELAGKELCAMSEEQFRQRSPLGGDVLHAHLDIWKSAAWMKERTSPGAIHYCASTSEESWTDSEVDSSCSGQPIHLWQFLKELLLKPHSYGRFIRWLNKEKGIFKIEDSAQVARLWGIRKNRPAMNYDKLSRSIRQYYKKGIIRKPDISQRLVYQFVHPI
Particulars: protein: recombinant; tags: N-terminal GST; dsDNA, one strand shown. The essentials:
as §1

Assay [15] has as its target T10, ETV7 (Homo sapiens, UniProt Q9Y603 1-341).
T10 sequence: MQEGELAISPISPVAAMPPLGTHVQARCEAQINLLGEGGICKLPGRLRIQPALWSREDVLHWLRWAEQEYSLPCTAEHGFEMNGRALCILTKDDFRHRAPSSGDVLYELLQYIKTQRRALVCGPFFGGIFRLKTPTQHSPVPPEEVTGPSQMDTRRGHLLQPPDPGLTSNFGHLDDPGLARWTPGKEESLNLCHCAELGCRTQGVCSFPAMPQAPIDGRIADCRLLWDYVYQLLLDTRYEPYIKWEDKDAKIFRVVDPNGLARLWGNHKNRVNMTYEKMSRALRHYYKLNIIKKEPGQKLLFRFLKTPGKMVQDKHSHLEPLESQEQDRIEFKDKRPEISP
Particulars: protein: recombinant; tags: N-terminal GST; dsDNA, one strand shown. Summed up: as §1

The target in assay [16] is T11, ELF5 (Homo sapiens, UniProt Q9UKW6-2 1-255).
T11 sequence: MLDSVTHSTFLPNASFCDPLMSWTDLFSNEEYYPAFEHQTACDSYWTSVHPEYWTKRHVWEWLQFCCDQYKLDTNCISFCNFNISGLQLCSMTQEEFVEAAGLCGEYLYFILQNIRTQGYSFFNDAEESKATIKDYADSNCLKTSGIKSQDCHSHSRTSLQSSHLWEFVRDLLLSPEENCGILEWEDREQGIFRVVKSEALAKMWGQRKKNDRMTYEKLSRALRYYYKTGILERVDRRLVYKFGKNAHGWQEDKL
Particulars: protein: recombinant; tags: N-terminal GST; dsDNA, one strand shown. Summed up: as §1

Assay [17] deals with T12, ETV3 (Homo sapiens, UniProt P41162-2 1-143).
T12 sequence: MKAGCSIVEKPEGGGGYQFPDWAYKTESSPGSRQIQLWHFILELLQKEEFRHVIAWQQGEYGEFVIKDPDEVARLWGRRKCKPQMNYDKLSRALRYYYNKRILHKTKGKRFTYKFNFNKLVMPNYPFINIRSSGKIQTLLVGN
Particulars: protein: recombinant; tags: N-terminal GST; dsDNA, one strand shown. The essentials: as §1

For assay [18], the target named is ETV6 (Homo sapiens, UniProt P41212 1-452). Particulars: protein: recombinant; tags: N-terminal GST; dsDNA, one strand shown. Summed up:
as §1

Consider one sequence from publication PMC7862700, “An all-to-all approach to the identification of sequence-specific readers for epigenetic DNA modifications on cytosine”.

Sequence of ETV6 (P41212 whole entry): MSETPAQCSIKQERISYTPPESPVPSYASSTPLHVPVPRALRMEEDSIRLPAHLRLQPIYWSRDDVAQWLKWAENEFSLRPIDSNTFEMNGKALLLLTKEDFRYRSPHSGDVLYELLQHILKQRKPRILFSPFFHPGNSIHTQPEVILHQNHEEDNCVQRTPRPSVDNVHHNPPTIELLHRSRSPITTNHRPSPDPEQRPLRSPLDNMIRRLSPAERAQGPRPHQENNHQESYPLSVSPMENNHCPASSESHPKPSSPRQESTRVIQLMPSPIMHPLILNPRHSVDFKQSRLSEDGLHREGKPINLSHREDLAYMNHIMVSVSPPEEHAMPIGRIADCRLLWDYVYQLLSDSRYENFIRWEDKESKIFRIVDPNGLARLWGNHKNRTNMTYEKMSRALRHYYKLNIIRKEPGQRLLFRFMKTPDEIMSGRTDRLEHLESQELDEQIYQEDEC
Sequence of ETV1 (P50549 whole entry): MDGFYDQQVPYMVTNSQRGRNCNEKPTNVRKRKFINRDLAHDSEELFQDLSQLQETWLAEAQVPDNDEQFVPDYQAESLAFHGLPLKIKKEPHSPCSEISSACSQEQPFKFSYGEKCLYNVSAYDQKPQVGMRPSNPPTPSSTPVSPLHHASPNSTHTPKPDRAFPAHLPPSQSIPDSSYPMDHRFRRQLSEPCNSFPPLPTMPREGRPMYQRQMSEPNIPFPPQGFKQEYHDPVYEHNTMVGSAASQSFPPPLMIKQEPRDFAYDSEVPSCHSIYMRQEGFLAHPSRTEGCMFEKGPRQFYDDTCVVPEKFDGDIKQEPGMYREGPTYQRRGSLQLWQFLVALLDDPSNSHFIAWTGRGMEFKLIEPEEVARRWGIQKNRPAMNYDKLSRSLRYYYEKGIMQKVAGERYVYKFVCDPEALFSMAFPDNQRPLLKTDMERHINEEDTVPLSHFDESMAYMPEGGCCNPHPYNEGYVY
Sequence of ETV5 (P41161 whole entry): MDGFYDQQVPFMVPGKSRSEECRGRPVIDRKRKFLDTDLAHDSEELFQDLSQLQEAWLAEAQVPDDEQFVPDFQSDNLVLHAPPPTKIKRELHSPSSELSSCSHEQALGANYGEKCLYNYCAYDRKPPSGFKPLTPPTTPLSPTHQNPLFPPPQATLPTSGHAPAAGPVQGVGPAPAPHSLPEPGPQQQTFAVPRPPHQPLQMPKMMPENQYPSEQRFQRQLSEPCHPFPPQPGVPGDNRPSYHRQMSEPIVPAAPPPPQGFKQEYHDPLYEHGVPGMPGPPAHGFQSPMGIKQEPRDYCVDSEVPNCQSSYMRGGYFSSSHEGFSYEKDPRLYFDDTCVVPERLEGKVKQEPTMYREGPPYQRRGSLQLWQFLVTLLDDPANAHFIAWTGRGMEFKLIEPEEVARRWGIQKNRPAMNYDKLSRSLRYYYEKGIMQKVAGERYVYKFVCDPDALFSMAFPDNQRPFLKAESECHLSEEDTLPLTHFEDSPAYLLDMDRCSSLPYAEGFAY
Sequence of CRX (O43186 whole entry): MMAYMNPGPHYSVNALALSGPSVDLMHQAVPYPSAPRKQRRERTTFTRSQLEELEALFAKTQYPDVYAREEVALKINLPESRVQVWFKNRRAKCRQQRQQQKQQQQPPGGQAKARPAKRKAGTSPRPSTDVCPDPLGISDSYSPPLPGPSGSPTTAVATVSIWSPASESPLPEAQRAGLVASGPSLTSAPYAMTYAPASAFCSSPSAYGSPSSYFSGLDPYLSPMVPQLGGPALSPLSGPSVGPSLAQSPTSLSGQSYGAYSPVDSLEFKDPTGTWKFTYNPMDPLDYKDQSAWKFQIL

Turning to ACTTGC, the binding signal was 1.4 fold enrichment (6-mer frequency, TF over GST control) in [1]; 1.49 fold enrichment (6-mer frequency, TF over GST control) in assay [2]; 1.25 fold enrichment (6-mer frequency, TF over GST control) in assay [3]; 1.36 fold enrichment (6-mer frequency, TF over GST control) in assay [4]; 1.47 fold enrichment (6-mer frequency, TF over GST control) in assay [5]; 1.44 fold enrichment (6-mer frequency, TF over GST control) in assay [6]. Further, the binding signal in [7] was 1.36 fold enrichment (6-mer frequency, TF over GST control); in assay [8], 1.79 fold enrichment (6-mer frequency, TF over GST control); in [9], 1.12 fold enrichment (6-mer frequency, TF over GST control); in assay [10] it was 1.37 fold enrichment (6-mer frequency, TF over GST control); in assay [11], 1.3 fold enrichment (6-mer frequency, TF over GST control); in assay [12], 1.48 fold enrichment (6-mer frequency, TF over GST control). Moreover, the binding signal was 1.32 fold enrichment (6-mer frequency, TF over GST control) in assay [13]; 1.44 fold enrichment (6-mer frequency, TF over GST control) in assay [14]; 1.37 fold enrichment (6-mer frequency, TF over GST control) in assay [15]; 1.47 fold enrichment (6-mer frequency, TF over GST control) in [16]; 1.49 fold enrichment (6-mer frequency, TF over GST control) in [17]; 1.52 fold enrichment (6-mer frequency, TF over GST control) in assay [18].
